Source: the supplement of paper PMC13380429

Test system: Vero E6 infected with SARS-CoV-2
Experiment: inhibition of SARS-CoV-2 cytopathic effect; higher = more antiviral protection, active = above 15
Details: 48 h

Measured: inhibition of SARS-CoV-2 cytopathic effect

O=C1COc2c(CCNCCN(C(=O)CCNCCc3ccc(Cl)c(Cl)c3)C3CCCCC3)ccc(O)c2N1
inactive: 1 nM -5.28% | 8.33 nM -4.67% | 100 nM -5.93% | 833.33 nM -1.32% | 10000 nM -3.71%

Cc1cc(C)c(N)c(C#Cc2cccc(F)c2)n1
inactive: 1 nM 1.69% | 8.33 nM -1.37% | 100 nM 0.6% | 833.33 nM 3.1% | 10000 nM 1.98%

Cn1c2c(c3ccccc31)CCNCC2
inactive: 1 nM 3.79% | 8.33 nM 2.27% | 100 nM -0.51% | 833.33 nM 0.96% | 10000 nM -0.01%

O=S(=O)(O)c1ccc(-c2c3nc(c(-c4ccc(S(=O)(=O)O)cc4)c4ccc([nH]4)c(-c4ccc(S(=O)(=O)O)cc4)c4nc(c(-c5ccc(S(=O)(=O)O)cc5)c5ccc2[nH]5)C=C4)C=C3)cc1
inactive: 1 nM -2.9% | 8.33 nM -2.68% | 100 nM -5.47% | 833.33 nM -6.51% | 10000 nM -7.03%

CC(C)C(N)C(=O)O (stereo in doubt) [L-valine]
inactive: 1 nM 0.78% | 8.33 nM -0.34% | 100 nM 0.64% | 833.33 nM -0.11% | 10000 nM 1.66%

CCOc1ccc(-c2ccc(Cn3c(CC(C)(C)C(=O)O)c(SC(C)(C)C)c4cc(OCc5ccc(C)cn5)ccc43)cc2)cn1
inactive: 1 nM 1.07% | 8.33 nM 0.1% | 100 nM -0.84% | 833.33 nM -0.16% | 10000 nM -0.78%

O=C(O)CCNc1cc(N2CCc3ccccc3CC2)nc(-c2ccccn2)n1
inactive: 1 nM -2.6% | 8.33 nM 1.21% | 100 nM 0.26% | 833.33 nM -1.21% | 10000 nM 0.82%
